Assay results taken from PubChem BioAssay (EPA / NIEHS).
Inconclusive results are not listed. The source made the active and inactive calls. Rule for the calls: active = hit-call score of the fitted dose curve at least 0.9, where 1 is the maximum; inconclusive = response in the unintended direction; inactive = score below 0.9.

Legend:
[1] = target: Cellular tumor antigen p53 (Homo sapiens) (UniProt P04637); experiment: TOX21_p53_BLA_p2_ratio: Tox21 HCT-116 p53 Agonism Beta-lactamase Assay, Ratio, Phase 2 (AID 2283592)
Sequence of Cellular tumor antigen p53 (Homo sapiens) (P04637 whole entry, looked up): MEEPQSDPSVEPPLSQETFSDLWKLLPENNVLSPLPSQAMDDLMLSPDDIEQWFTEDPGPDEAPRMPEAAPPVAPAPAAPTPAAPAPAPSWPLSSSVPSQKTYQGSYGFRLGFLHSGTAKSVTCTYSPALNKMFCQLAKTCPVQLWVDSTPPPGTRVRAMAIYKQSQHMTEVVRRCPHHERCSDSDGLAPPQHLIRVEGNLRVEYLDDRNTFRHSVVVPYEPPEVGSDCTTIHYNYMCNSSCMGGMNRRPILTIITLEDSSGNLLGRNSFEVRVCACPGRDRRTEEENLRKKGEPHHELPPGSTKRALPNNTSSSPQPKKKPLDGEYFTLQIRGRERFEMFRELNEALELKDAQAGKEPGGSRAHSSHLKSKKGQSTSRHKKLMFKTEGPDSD
Summary of the method: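 An inducible beta-lactamase reporter in HCT116 cells signals p53 pathway activation. After 16 h chemical exposure at 37C, cells load CCF4-AM substrate for 2 h at room temperature; activity is the cleaved/uncleaved emission ratio relative to DMSO.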

[2] = TOX21_p53_BLA_p3_viability: Viability Assessment in the Tox21 HCT-116 p53 Agonism Beta-lactamase Assay, Phase 3 (AID 2283593);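 note: cells exposed to compound for 16 h before reading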
Summary of the method: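 Cellular ATP was quantified by CellTiter-Glo luminescence, read after 30 min at room temperature. Beforehand, HCT116 cells (4000/well) received compound 5 h post-seeding, 217-fold diluted from DMSO, then incubated 16 h at 37C.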

[3] = target: Cellular tumor antigen p53 (Homo sapiens) (UniProt P04637); experiment: TOX21_p53_BLA_p3_ratio: Tox21 HCT-116 p53 Agonism Beta-lactamase Assay, Ratio, Phase 3 (AID 2283596)
Summary of the method: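 HCT116 p53-bla cells (4000/well) given compound in DMSO (217-fold dilution) after 5 h, incubated 16 h at 37C. CCF4-AM substrate 2 h at room temperature; 460/530 nm emission ratio, gain fitted against DMSO.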

[4] = TOX21_p53_BLA_p4_viability: Viability Assessment in the Tox21 HCT-116 p53 Agonism Beta-lactamase Assay, Phase 4 (AID 2283597);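 note: hits lower the luminescence signal meaning cytotoxicity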
Summary of the method: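 Compound exposure of HCT116 cells lasts 16 h at 37C, 5% CO2, with DMSO stocks diluted 217-fold. Cellular ATP is then quantified by CellTiter-Glo luminescence after 30 min at room temperature.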

[5] = target: Cellular tumor antigen p53 (Homo sapiens) (UniProt P04637); experiment: TOX21_p53_BLA_p5_ratio: Tox21 HCT-116 p53 Agonism Beta-lactamase Assay, Ratio, Phase 5 (AID 2283599)
Summary of the method: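 Beta-lactamase reporter ratio (blue 460 nm over green 530 nm, 405 nm excitation) after 2 h CCF4-AM loading, in HCT-116 cells exposed 16 h at 37 C to compounds pinned at 217-fold dilution. Increases relative to DMSO baseline scored.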

[6] = TOX21_p53_BLA_p5_viability: Viability Assessment in the Tox21 HCT-116 p53 Agonism Beta-lactamase Assay, Phase 5 (AID 2283600)
Summary of the method: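 Counter-readout for cytotoxicity: ATP-dependent luminescence from CellTiter-Glo, read in the beta-lactamase wells after 30 min at RT, following a 16 h compound exposure at 37C.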

[7] = target: Cellular tumor antigen p53 (Homo sapiens) (UniProt P04637); experiment: TOX21_p53_BLA_p4_ratio: Tox21 HCT-116 p53 Agonism Beta-lactamase Assay, Ratio, Phase 4 (AID 2283601)
Summary of the method: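 Signal is the blue/green (460nm/530nm) ratio of cleaved versus uncleaved CCF4-AM substrate, read after 2 h substrate loading. Cells were HCT116 carrying the p53-responsive beta-lactamase reporter, dosed 16 h at 37C, 5% CO2; CellTiter-Glo measured in parallel.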

Measured: outcome

CC(C)CON=O
inactive: all assays above
